{"source": "PubChem BioAssay AID652115", "about": "(Broad Institute, 2013)", "note": "Screen size: about 330,000 compounds; about 3,800 (1.2%) were called active. This is one part of a sample in which actives are shown more often than they occur. Cut-off read from the data, not from the text of the source: active = inhibition above about 15%; inconclusive = no clear call, values can overlap the other calls; inactive = below that."}
{"molecular_target": "NAD-dependent protein deacylase sirtuin-5, mitochondrial (Homo sapiens) (UniProt Q9NXA8)", "sequence (Q9NXA8 whole entry, looked up)": "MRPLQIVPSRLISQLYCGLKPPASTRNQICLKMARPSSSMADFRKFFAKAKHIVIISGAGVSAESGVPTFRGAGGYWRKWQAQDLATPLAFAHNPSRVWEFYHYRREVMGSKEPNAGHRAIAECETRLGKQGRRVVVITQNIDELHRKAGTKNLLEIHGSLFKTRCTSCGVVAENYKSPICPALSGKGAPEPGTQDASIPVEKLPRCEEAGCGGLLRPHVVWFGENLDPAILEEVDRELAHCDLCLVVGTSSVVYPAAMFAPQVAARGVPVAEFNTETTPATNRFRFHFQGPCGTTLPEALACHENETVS", "assay": "SIRT5 desuccinylase inhibitors, primary screen, biochemical, fluorescence imaging, single point, set 5 (AID 652115)", "conditions": "Purified SirT5, succinyl-peptide AMC, trypsin-coupled fluorescence; at 15 µM; active compounds read high"}
{"compound": "COc1cccc(N2C(=O)NC(=O)/C(=C\\c3cn(C)c4ccccc34)C2=O)c1", "inhibition": "-7.3% (inactive)"}
{"compound": "COc1ccc(CN2C(=O)NC(=O)/C(=C\\c3ccc(OC)c(OC)c3OC)C2=O)cc1", "inhibition": "-0.842% (inactive)"}
{"compound": "COc1ccc(N2C(=O)/C(=C/c3ccco3)C(=O)NC2=S)cc1", "inhibition": "44.4% (active)"}
{"compound": "CC(=O)Nc1ccc(C(=O)C(Cc2ccccc2)N(C)C)cc1", "note": "(stereo not given)", "inhibition": "18.6% (active)"}
{"compound": "COC(=O)C1=C(c2ccc(OCc3ccccc3)cc2)C[C@@H]2CC[C@H]1N2C(=O)NCc1cccc(F)c1", "inhibition": "-8.66% (inactive)"}
{"compound": "CC(Cc1ccccc1)NC=O", "note": "(stereo not given)", "inhibition": "-0.859% (inactive)"}
{"compound": "O=C(COC(=O)Cc1ccccc1)Nc1ccc(F)cc1", "inhibition": "-1.48% (inactive)"}
{"compound": "S=C(NCCc1ccccc1)N1Cc2cc(N3CCOCC3)ccc2-n2nncc2C1", "inhibition": "0.564% (inactive)"}
{"compound": "COC(=O)[C@H]1[C@H](CO)[C@H]2Cn3c(cccc3=O)[C@H]2N1CC1CC1", "inhibition": "0.308% (inactive)"}
{"compound": "O=C1NCN(c2ccccc2)C12CCN(C(c1cccs1)c1nnnn1C1CCCCC1)CC2", "note": "(stereo not given)", "inhibition": "3.05% (inactive)"}
